Records with an inconclusive call do not appear. Entries that show only a call come without a potency. Activity calls are given as the source filed them. Calls come from the whole dose curve; as a rule, active = well fitted curve in the direction sought with a large enough effect; inconclusive = small, poorly fitted or top-dose-only effect, or another doubt; inactive = no such curve, though single readings can be large; an effect the other way counts as inactive or inconclusive.
biological target: DNA repair nuclease/redox regulator APEX1 (Homo sapiens) (UniProt P27695); test: qHTS Validation Assay for Inhibitors of the Human Apurinic/apyrimidinic Endonuclease 1 (APE1) (AID 1705; note: potency is the fitted concentration of half-maximal effect); conditions: purified APE1 endonuclease activity, fluorescence, titration; series mostly up to 57.1 µM
Sequence (P27695 whole entry, looked up): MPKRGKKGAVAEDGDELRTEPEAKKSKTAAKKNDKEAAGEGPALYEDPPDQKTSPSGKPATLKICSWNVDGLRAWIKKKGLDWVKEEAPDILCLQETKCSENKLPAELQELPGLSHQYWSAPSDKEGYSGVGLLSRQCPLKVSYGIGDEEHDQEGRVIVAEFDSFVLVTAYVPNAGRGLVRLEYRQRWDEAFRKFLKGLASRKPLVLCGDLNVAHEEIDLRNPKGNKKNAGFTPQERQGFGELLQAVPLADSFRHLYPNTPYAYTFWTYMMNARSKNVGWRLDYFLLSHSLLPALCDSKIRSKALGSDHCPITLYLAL
Procedure, shortened: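 Endonuclease activity of human APE1 is followed as dequenching when the enzyme incises a tetrahydrofuran abasic site in a short duplex labelled 5'-TAMRA/3'-BHQ-2 (50 nM final), after 15 min enzyme–compound preincubation at room temperature.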

Row | SMILES | Potency
1 | COc1cc(CC(=O)O)ccc1O | inactive
2 | NC(Cc1cccc(-c2ccccc2CP(=O)(O)O)c1)C(=O)O (centres undefined) | inactive
3 | Cn1c(=O)c2[nH]c(C3CCCC3)nc2n(C)c1=O | inactive
4 | O=c1[nH]c(=O)c2nc3ccccc3nc2[nH]1 | inactive
5 | NOCC(=O)O | inactive
6 | NC(N)=NC(N)=Nc1ccccc1 | inactive
7 | CC1CCN(CC[C@H]2CCCN2S(=O)(=O)c2cccc(O)c2)CC1 | inactive
8 | CC(C)NCC(O)COc1ccc(CC(N)=O)cc1 (centres undefined) | inactive
9 | N[C@H](C(=O)O)[C@H](O)C(=O)O | inactive
10 | NC1C=CC=C(C(=O)O)C1 (centres undefined) | inactive
11 | NCCC1CCCC(CCN)N1 (centres undefined) | inactive
12 | CN(C)CCC(c1ccc(Br)cc1)c1ccccn1 (centres undefined) | inactive
13 | NC(N)=NC(N)=Nc1cccc(Cl)c1 | inactive
14 | CC(=O)O[C@H]1CC2(C)[C@@H](C[C@@H](O)[C@H]3[C@@]4(C)CC[C@@H](O)[C@@H](C)[C@@H]4CC[C@@]32C)C1=C(CCC=C(C)C)C(=O)O (some centres undefined) | 39.8 µM (active)
15 | CCN(CC)CCCCCCCCOC(=O)c1cc(OC)c(OC)c(OC)c1 | inactive
16 | COc1ccccc1N1CCN(CCCCNC(=O)c2ccc3ccccc3c2)CC1 | inactive
17 | C[C@H](O)C(=O)C1=Nc2c(nc(N)[nH]c2=O)NC1 | inactive
18 | c1ccc(CN2CCC3(CCCc4ccccc43)CC2)cc1 | inactive
19 | O=C(O)c1ccccc1Nc1ccccc1 | inactive

Row | SMILES | Potency
20 | NC(N)=[N+]1CCc2ccccc2C1 | inactive
21 | CC(N)=NCCCC[C@@H](N)C(=O)O | inactive
22 | O=C(O)C1=CCCN(CCON=C(c2ccccc2)c2ccccc2)C1 | inactive
23 | COc1cc(C(O)CO)ccc1O (centres undefined) | inactive
24 | COc1ccccc1N1CCN(CCCNc2c(C)c(=O)n(C)c(=O)n2C)CC1 | inactive
25 | CN[C@H](CC(=O)O)C(=O)O | inactive
26 | CSC(N)=NCCC[C@H](N)C(=O)O | inactive
27 | CN1CCN(c2nc3cc(C(F)(F)F)ccc3n3cccc23)CC1 | inactive
28 | CCCC[C@@]1(C2CCCC2)Cc2cc(OCC(=O)O)c(Cl)c(Cl)c2C1=O | inactive
29 | COc1cc(/C=C(\C#N)C(=O)c2ccc(O)c(O)c2)cc(I)c1O | 2.24 µM (active)
30 | O=C(O)/C(=C/c1c(C(=O)O)[nH]c2cc(Cl)cc(Cl)c12)c1ccccc1 | inactive
31 | NC1(C(=O)O)CCc2cc(C(=O)O)ccc21 (centres undefined) | inactive
32 | CN1CCC2(CCN3CCc4c(oc5ccccc45)C3C2)N(C)C1=O (centres undefined) | inactive
33 | CC(=O)NCCc1c[nH]c2ccc(O)cc12 | inactive
34 | Cc1cc2c(cc1Cl)N(C(=O)Nc1ccnc3ccccc13)CC2 | inactive
35 | Cc1cccc(C)c1OCC(N)C(C)C (centres undefined) | inactive
36 | O=C(O)c1cccnc1C(=O)O | inactive
37 | Nc1nc2[nH]c(=O)cnc2c(=O)[nH]1 | inactive

test system: not listed separately; test: Counterscreen for APE1 Inhibitors: Fluorescent Dye Displacement Validation Assay (AID 1707); conditions: fluorescent dye displacement from DNA; series mostly up to 57.1 µM
Procedure, shortened: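 Thiazole Orange displacement from dsDNA: 250 nM ThO with 50 nM TAMRA-labelled abasic-site (tetrahydrofuran) duplex in 50 mM Tris-HCl pH7.5, 50mM NaCl, 2 mM MgCl2, 0.01% Tween-20. Loss of endpoint fluorescence (ex 480 nm, em 540 nm) flags DNA binders.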

Row | SMILES | Potency
38 | COc1cc(CC(=O)O)ccc1O | inactive
39 | NC(Cc1cccc(-c2ccccc2CP(=O)(O)O)c1)C(=O)O (centres undefined) | inactive
40 | Cn1c(=O)c2[nH]c(C3CCCC3)nc2n(C)c1=O | inactive
41 | O=c1[nH]c(=O)c2nc3ccccc3nc2[nH]1 | inactive
42 | NOCC(=O)O | inactive
43 | NC(N)=NC(N)=Nc1ccccc1 | inactive
44 | CC1CCN(CC[C@H]2CCCN2S(=O)(=O)c2cccc(O)c2)CC1 | inactive
45 | CC(C)NCC(O)COc1ccc(CC(N)=O)cc1 (centres undefined) | inactive
46 | N[C@H](C(=O)O)[C@H](O)C(=O)O | inactive
47 | NC1C=CC=C(C(=O)O)C1 (centres undefined) | inactive
48 | NCCC1CCCC(CCN)N1 (centres undefined) | inactive
49 | CN(C)CCC(c1ccc(Br)cc1)c1ccccn1 (centres undefined) | inactive
50 | NC(N)=NC(N)=Nc1cccc(Cl)c1 | inactive
51 | CC(=O)O[C@H]1CC2(C)[C@@H](C[C@@H](O)[C@H]3[C@@]4(C)CC[C@@H](O)[C@@H](C)[C@@H]4CC[C@@]32C)C1=C(CCC=C(C)C)C(=O)O (some centres undefined) | inactive
52 | CCN(CC)CCCCCCCCOC(=O)c1cc(OC)c(OC)c(OC)c1 | inactive
53 | COc1ccccc1N1CCN(CCCCNC(=O)c2ccc3ccccc3c2)CC1 | inactive
54 | C[C@H](O)C(=O)C1=Nc2c(nc(N)[nH]c2=O)NC1 | inactive
55 | c1ccc(CN2CCC3(CCCc4ccccc43)CC2)cc1 | inactive
56 | O=C(O)c1ccccc1Nc1ccccc1 | inactive

Row | SMILES | Potency
57 | NC(N)=[N+]1CCc2ccccc2C1 | inactive
58 | CC(N)=NCCCC[C@@H](N)C(=O)O | inactive
59 | O=C(O)C1=CCCN(CCON=C(c2ccccc2)c2ccccc2)C1 | inactive
60 | COc1cc(C(O)CO)ccc1O (centres undefined) | inactive
61 | COc1ccccc1N1CCN(CCCNc2c(C)c(=O)n(C)c(=O)n2C)CC1 | inactive
62 | CN[C@H](CC(=O)O)C(=O)O | inactive
63 | CSC(N)=NCCC[C@H](N)C(=O)O | inactive
64 | CN1CCN(c2nc3cc(C(F)(F)F)ccc3n3cccc23)CC1 | inactive
65 | CCCC[C@@]1(C2CCCC2)Cc2cc(OCC(=O)O)c(Cl)c(Cl)c2C1=O | inactive
66 | COc1cc(/C=C(\C#N)C(=O)c2ccc(O)c(O)c2)cc(I)c1O | inactive
67 | O=C(O)/C(=C/c1c(C(=O)O)[nH]c2cc(Cl)cc(Cl)c12)c1ccccc1 | inactive
68 | NC1(C(=O)O)CCc2cc(C(=O)O)ccc21 (centres undefined) | inactive
69 | CN1CCC2(CCN3CCc4c(oc5ccccc45)C3C2)N(C)C1=O (centres undefined) | inactive
70 | CC(=O)NCCc1c[nH]c2ccc(O)cc12 | inactive
71 | Cc1cc2c(cc1Cl)N(C(=O)Nc1ccnc3ccccc13)CC2 | inactive
72 | Cc1cccc(C)c1OCC(N)C(C)C (centres undefined) | inactive
73 | O=C(O)c1cccnc1C(=O)O | inactive
74 | Nc1nc2[nH]c(=O)cnc2c(=O)[nH]1 | inactive

— PubChem BioAssay (NCATS)
